Several values for one entry are separate records, joined by “and”; a condition that tells them apart may be missing. Equal values may be shown once. Out of some 220,000 compounds screened, about 2,000 (0.91%) were called active. Another 2% or so got no clear call; they are omitted. A selection follows. Entries with a potency or affinity are not part of this list. Unmarked numbers belong to inactive results. Rule as the data show it: inconclusive = inhibition above about 80% without an active follow-up result; inactive = below that; test concentration not stated here.

The nature of this assay: M. tuberculosis H37Rv growth inhibitors, H37Rv strain (AID 1626).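 Also: bacteria incubated seven days before Alamar blue readout; 0% = bacteria only wells and 100% = bacteria with antibiotic wells.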 To be noted: stronger effect = higher value, concentration not given here.
As usually defined, the inhibition is the relative decrease from the control value, in per cent. As to `O=C(N/N=C/c1ccc2c(c1)OCO2)c1cc(-c2ccccc2)nc2ccccc12`, the inhibition is 9.28%. Turning to `CC1CCCCC1NC(=O)COc1ccc(-n2cnnn2)cc1` (configuration not stated), the inhibition was 3.54%. On to `COc1ccc(/C=N/NC(=O)Cn2cnc3c2c(=O)n(C)c(=O)n3C)cc1`, for which the inhibition was 0.48%. For the compound `CCc1ccc(C(C(=O)NC(C)(C)CC)N(Cc2ccco2)C(=O)Cn2nnc3ccccc32)cc1` (configuration not stated), the inhibition is 2.42%.

In the case of `COc1ccc(NS(=O)(=O)c2ccc(Cl)c(NC(=O)c3cccnc3Cl)c2)cc1`, the inhibition is 9.9%. As for `O=[N+]([O-])c1cccc2c(Cl)ccnc12`, the inhibition is -5.33%. Consider `Cc1ccc(C(=O)CNc2cccc(Cl)c2)cc1`, for which the inhibition is -5.8%. As for `Cc1ccc(NCCC(=O)c2ccc(Cl)cc2)cc1`, the inhibition is 51.3%. Then `Cc1ccc(C(=O)CNc2ccc(Cl)cc2)cc1`, with -1.34%; and `CC(C)(C)c1ccc(C(=O)NNC(=O)c2ccc(Cl)cc2)cc1`, with 1.17%; and `Cc1ccc(C(=O)CC(=O)c2ccc(C(C)(C)C)cc2)cc1`, with 3.46%. Turning to `Cc1ccc(O)c(C(=O)CC(=O)c2cccc(F)c2)c1`, the inhibition is 62.1%.

For the compound `CCOC(=O)c1c(CS(=O)(=O)c2ccccc2)n(C)c2cc(Br)c(O)c(CN(C)C)c12`, the inhibition is -0.08%. With `COc1cccc(N=Nc2c(N)[nH]n3c(=O)cc(-c4ccccc4)nc23)c1`, the inhibition is 70.2%. As to `CCC(Oc1ccccc1)C(=O)N1CCN(c2ccccn2)CC1` (configuration not stated), the inhibition was 0.51%.

For the compound `O=C(Nc1ccc(-c2nnn(CC(=O)N3CCN(C(=O)c4ccco4)CC3)n2)cc1)c1ccccc1F`, the inhibition was -1.57%. For the compound `O=C(O)/C=C/C(=O)NC1CC1`, the inhibition is -1.35%. As to `O=C1OC(/C(=C\Nc2ccc(F)cc2F)[N+](=O)[O-])c2ccccc21` (configuration not stated), the inhibition was 6.38%. Then `Cc1ccc(N/C=C(\C2OC(=O)c3ccccc32)[N+](=O)[O-])c(C)c1` (configuration not stated), with 0.81%; and `O=C(c1ccc([N+](=O)[O-])s1)N1CCN(c2ccccc2)CC1`, with 2.71%. As for `O=C(c1cccc([N+](=O)[O-])c1)N1CCN(c2cccc(Cl)c2)CC1`, the inhibition was 2.48%. With `COc1ccc(C2Nc3ccccc3C(=O)N2c2ccccc2)cc1COc1ccccn1` (configuration not stated), the inhibition was 6.87%. Then `CCN(CC)CCNS(=O)(=O)c1ccc(C(=O)NN)cc1`, with 2.36%; and `Cc1cccc(C)c1OCc1nnc2c3cnn(C)c3ncn12`, with -9.69%; and `COC(=O)c1c(C)oc(C)c1S(=O)(=O)N(C)C1CCCCC1`, with -4.71%. As for `C(=Nc1ccc(Nc2ccccc2)cc1)c1ccc2ccccc2c1`, the inhibition is 51.2%. Then `O=[N+]([O-])c1ccc(N=Cc2ccc(Br)c([N+](=O)[O-])c2)cc1`, with 8.65%; and `COc1ccc(C(=O)CN2C3=NCCCN3c3ccccc32)cc1OC`, with -2.22%; and `CCc1c(C(=O)N/N=C/c2ccsc2)csc1C`, with -6.79%.

Regarding `CCc1ccc(C(=O)NC(C(=O)O)C(C)C)cc1` (configuration not stated), the inhibition was -19.3%. Turning to `COc1ccc(NC(=O)CCSc2ccc3ccccc3n2)cc1`, the inhibition is 70.9%. The same measure for `COc1cccc(NC(=O)CCSc2ccc3ccccc3n2)c1`: 28.7%. Consider `Cc1cc(C)n2nc(N)c(N=Nc3cccc(Cl)c3)c2n1`, for which the inhibition was 79.8%. With `Cc1nc(S/C(=C/c2ccc(-c3ccc(C(=O)O)cc3)o2)C(=O)O)n[nH]1`, the inhibition was -17.2%.

Regarding `CC(=O)c1ccc(-c2ccc(/C=C(/Sc3n[nH]c(C)n3)C(=O)O)o2)cc1`, the inhibition was 6.55%. On to `O=c1oc2ccccc2c(N2CCCCC2)c1CN1CCCCC1`, for which the inhibition was 1.71%. On to `COc1ccc(OC(=O)c2cc3ccccc3o2)cc1`, for which the inhibition is 0.38%. Then `COc1ccc(OC)c(NC(=O)c2cc3ccccc3o2)c1`, with 7.13%; and `O=C1CCCC2=C1C(c1ccncc1)c1c(nc(SCc3ccccc3Cl)[nH]c1=O)N2` (configuration not stated), with 11.3%; and `CC[C@@H](C)C(NC(=O)OC(C)(C)C)c1cn([C@@H](CCC(=O)OC(C)(C)C)C(=O)N2CCN(C(=O)OC(C)(C)C)CC2)nn1` (some centres not stated), with -1.45%. As to `O=C(c1ccc(COc2c(F)c(F)c(F)c(F)c2F)o1)N1CCN(Cc2ccc3c(c2)OCO3)CC1`, the inhibition is -9.41%. In the case of `O=C(c1ccc(COc2ccccc2Cl)o1)N1CCN(Cc2ccc3c(c2)OCO3)CC1`, the inhibition is -0.88% and 13.3%. For `OCCC1CN(Cc2cccc(-n3cccn3)c2)CCN1Cc1ccccc1` (configuration not stated), the inhibition is -1.74%.

Consider `CC(CCc1ccccc1)NC(=O)CSc1nc(N)cc(N)n1` (configuration not stated), for which the inhibition is -5.33%.

As for `COc1cccc(C2(O)CCN(Cc3ccncc3)CC2)c1`, the inhibition is -10.2%. As to `COc1cc2c(C(=O)O)c(C)n(C)c2cc1Br`, the inhibition was -0.16%. In the case of `Cc1cnc(C(=O)NCc2ccc(Cl)cc2Cl)cn1`, the inhibition is -2.88%. Consider `C#CCSc1nc(C)cc(C(=O)OCC)c1C#N`, for which the inhibition was -3.19%. Take `CCOC(=O)c1cc(C)nc(SC)c1C#N`: the inhibition is 2.58%. The same measure for `NC1=NC(c2ccccc2)=NC1(NC(=O)c1ccccc1)C(Cl)Cl` (configuration not stated): -0.7%; for `COc1ccc(OCC(O)CN(CCO)CC(O)Cn2ccc3ccccc32)cc1` (configuration not stated): 3.01%; for `COC(=O)c1ccc(OCC(O)CN(CCO)CC(O)Cn2ccc3ccccc32)cc1` (configuration not stated): 4.35%. `Cc1ccsc1C(=O)C1CCCN(Cc2cc(F)ccc2-n2cccn2)C1` (configuration not stated): the inhibition is 10.8%. Regarding `O=C(NC1CC1)c1ccc(-c2nc3ccccc3s2)s1`, the inhibition was 46.3%. Then `COCCNC(=O)COC(=O)CSCc1nc2ccccc2s1`, with -1.53%. On to `Cc1noc(C)c1COC(=O)c1ccc(-c2nc3ccccc3s2)s1`, for which the inhibition is -10.8%.

On to `CCN1CCN(C(=O)c2ccc(-c3nc4ccccc4s3)s2)CC1`, for which the inhibition was 0.41%. Take `O=S(=O)(NC1CCCCC1)c1ccc(Br)cc1`: the inhibition is 3.07%. Take `Cc1occc(=O)c1OCc1c(F)cccc1Cl`: the inhibition was 1.78%. Then `CC(C)CNC(=O)COc1ccc(Sc2ccc(OCC(=O)NCC(C)C)cc2)cc1`, with 4.46%. For `CCc1nnc(NC(=O)CCC(=O)NCc2ccc(OC)cc2)s1`, the inhibition was -3.41%. The same measure for `O=C(O)c1cccc(Cn2c(Cl)c(/C=N/NC(=O)c3cccc(O)c3)sc2=O)c1`: -13.5%. Regarding `Cc1ccc(NC(=O)CCC(=O)c2cccs2)c(O)c1`, the inhibition was -1.47%. Turning to `Cc1ccc2nc(-c3ccncc3)cc(-c3ccccc3)c2c1`, the inhibition is 9.15%. The same measure for `CCS(=O)(=O)Nc1cccc(-c2ccc3nnc(C)n3n2)c1`: -7.2%; for `Cc1ccc2nc(-c3ccc(NS(C)(=O)=O)cc3)cc(-c3ccccc3)c2c1`: 64.5%; for `CCOC(=O)c1cc(-c2ccccc2)nc2ccc(C)cc12`: 29.4%. The same measure for `COC(=O)[C@@H]1CCCN1C(=O)CCc1nnc(C2CCCCC2)o1`: 3.78%; for `COc1ccc(NC(=O)O/N=C2/CCCc3ccc(OC)cc32)cc1`: -0.42%. As for `Cc1nc(CSc2ccc(Cl)cc2)cc(N2CCOCC2)n1`, the inhibition was -2.98%.

With `O=S(=O)(Cc1cc(N2CCOCC2)nc(-c2ccccn2)n1)c1ccccc1`, the inhibition is 2.59%. On to `O=C(Nc1ccc2c(c1)OCO2)c1ccc(S(=O)(=O)N2CCCC2)cc1`, for which the inhibition is -0.32%. With `CCOc1ccc(NC(=O)c2ccc(CNc3c(N4CCCC4)c(=O)c3=O)cc2)cc1`, the inhibition was 67.9%. With `CCOc1cc(/C=C/c2ccc3cccc([N+](=O)[O-])c3n2)cc(Cl)c1O`, the inhibition was 0.72%. For `Nc1nccc(/C=C/c2c(F)cccc2Cl)n1`, the inhibition is 0.04%. Take `Fc1cccc(F)c1/C=C/c1ccc2ccccc2n1`: the inhibition is 7.53%. As to `CC(=O)Oc1c(Cl)cc(Cl)cc1/C=C/c1ccc2ccccc2n1`, the inhibition was 21.1%. Turning to `Clc1ccccc1OCc1nn[nH]n1`, the inhibition was -3.82%. For the compound `Cn1cc2cccc([N+](=O)[O-])c2n1`, the inhibition was -0.35%. As for `O=C(/C=C/c1ccco1)Nc1ccc2c(c1)OCO2`, the inhibition is 2.3%. Consider `Nc1nc(N2CCN(c3ccc(Cl)cc3)CC2)n[nH]1`, for which the inhibition was 6.82%.

On to `CCCCc1ncc(CN2CCCC(C(=O)c3ccc(SC)cc3)C2)[nH]1` (configuration not stated), for which the inhibition was 1.38%. For the compound `CSc1ccc(C(=O)C2CCCN(Cc3ccn[nH]3)C2)cc1` (configuration not stated), the inhibition was 2.84%. On to `CCOC(=O)c1cc(-c2ccco2)nc2c1c(C)nn2-c1cccc(Cl)c1`, for which the inhibition is -0.03%. As for `O=C(NCC1CCCCC1)c1cc([N+](=O)[O-])ccc1N1CCOCC1`, the inhibition was 6.09%. For the compound `CC(NC(=O)c1ccccc1Br)c1ccc2c(c1)CCCC2` (configuration not stated), the inhibition is 6.54%.

Take `CC(NC(=O)c1ccc(F)cc1)c1ccc2c(c1)CCCC2` (configuration not stated): the inhibition was 1.58%. In the case of `CCOC(=O)C(CC)Sc1ncnc2c1nnn2-c1ccc(F)cc1` (configuration not stated), the inhibition is 10.4%. In the case of `CCC(Sc1ncnc2c1nnn2-c1ccc(F)cc1)C(=O)OC` (configuration not stated), the inhibition is 66.9%. Take `Cc1cc(C)cc(NC(=O)NCc2c(-c3ccccc3)noc2C)c1`: the inhibition was 1.42%. Then `CCOc1ccc(NC(=O)C(CC)NC(=O)c2ccccc2CO)cc1` (configuration not stated), with 3.2%; and `CCOc1ccc(NC(=O)c2ccccc2O)cc1`, with 6.33%; and `CN(C)/C=N/c1cc(=O)n(Cc2ccccc2)c(=O)n1C`, with -11.1%.

For `O=c1oc2ccccc2cc1-c1nc2ccccc2o1`, the inhibition is 8.96%. Turning to `O=c1oc2ccc3ccccc3c2cc1-c1nnc(-c2ccccc2)o1`, the inhibition was 77.2%. For `COc1ccc(-c2nnc(-c3cc4c(ccc5ccccc54)oc3=O)o2)cc1`, the inhibition is -4.32%. Consider `COc1ccc2oc(=O)c(-c3nc4ccccc4o3)cc2c1`, for which the inhibition is 2.35%.

The values above are taken from PubChem BioAssay AID1626 (SRMLSC, 2009).
